ALR inh = inhibitors of human sulfhydryl oxidase ALR; 290,000 compounds, 3.8% hits; P55789; AID 485317; inhibition, % (no concentration beside the values); purified ALR, DTT oxidation, H2O2 HRP-luminol luminescence;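 active = mean replicate inhibition above about 79%, with every replicate also reaching it, limit read from the data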
Target sequence (P55789 whole entry, looked up): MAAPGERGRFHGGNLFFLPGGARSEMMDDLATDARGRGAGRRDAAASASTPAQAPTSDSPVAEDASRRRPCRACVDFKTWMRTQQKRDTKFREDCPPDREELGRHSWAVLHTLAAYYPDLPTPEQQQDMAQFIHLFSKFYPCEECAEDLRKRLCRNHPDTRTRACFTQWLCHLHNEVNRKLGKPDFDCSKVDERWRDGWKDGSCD
MIN6 prolif = induces beta-cell replication in MIN6 cells; MIN6 cells proliferation, ATPlite luminescence, 48 h; cells starved in 0.2% serum; 100% = growth in 10% serum; proliferation, % at 10 µM; 330,000 compounds, 0.29% hits; AID 2380;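 active = compounds whose signal lies at least 3.5 SD above the mean of all wells on their plate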
SMARCA2 act = SMARCA2 function activation, primary screen; activation, % at 9.1 µM; MG213 cells, MMTV-luciferase reporter, dexamethasone, overnight; AID 652017; 370,000 compounds, 1% hits; in the data active = activation above about 7.8%
PfM18AAP inh = blocks P. falciparum M18 aspartyl aminopeptidase | recombinant PfM18AAP, H-Glu-NHMec fluorogenic cleavage | AID 1822 | inhibition, % at 7.35 µM | 290,000 compounds, 1.2% hits;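 active = inhibition above the campaign mean inhibition over all tested compounds plus 3 SD, cut at about 28% in these data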
JMJD2C inh = blocks human GASC-1 demethylase activity; GST-JMJD2C(1-420) H3K9me3 demethylation, DELFIA europium; inhibition, % at 2.35 µM; 330,000 compounds, 0.069% hits; AID 2099;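 active = more than half of a compound's replicate wells show inhibition beyond 50%, single wells judged on their own value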;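 also: signal counts dimethyl H3K9 product captured on neutravidin plate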
Target sequence (Q9H3R0 1-420 limits assumed): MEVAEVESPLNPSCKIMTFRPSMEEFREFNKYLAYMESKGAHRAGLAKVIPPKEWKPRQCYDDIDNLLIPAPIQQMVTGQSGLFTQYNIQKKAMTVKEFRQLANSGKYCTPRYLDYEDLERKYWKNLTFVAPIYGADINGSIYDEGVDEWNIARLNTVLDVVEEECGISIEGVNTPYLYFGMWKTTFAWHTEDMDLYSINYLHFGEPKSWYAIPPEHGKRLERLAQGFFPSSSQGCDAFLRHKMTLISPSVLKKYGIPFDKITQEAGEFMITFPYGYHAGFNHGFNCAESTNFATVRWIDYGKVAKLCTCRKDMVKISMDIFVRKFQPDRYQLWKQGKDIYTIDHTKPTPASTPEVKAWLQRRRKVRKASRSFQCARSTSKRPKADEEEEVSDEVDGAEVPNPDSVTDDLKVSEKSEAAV
Exocytosis inh = lytic granule exocytosis inhibition; TALL-104 LAMP-1 surface exposure, flow cytometry; cells stimulated with thapsigargin and PMA; inhibition, % at 10 µM; 360,000 compounds, 0.66% hits;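 active = inhibition above about 55%, limit read from the data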
Each line names hits and unclear results; the compound was inactive in the other large screens; ! = not confirmed by another sample. Compounds with a hit are over-represented: about 5.4% of the library has one in this group of screens.

CCCN1Cc2cccc(C(=O)Nc3ccc4c(c3)OCCO4)c2C1=O	none
CN(C)c1ccc(NC(=O)C(=O)C2C(=O)Nc3ccccc32)cc1 (configuration not stated)	none
COC(=O)[C@]12CCCCC=C1N(Cc1ccc(OC)cc1)C(=O)[C@@H]2CC(=O)NCCC(C)C	none (no result: ALR inh, MIN6 prolif, PfM18AAP inh, JMJD2C inh, Exocytosis inh)
Cc1noc(NS(=O)(=O)c2ccc(NC(=O)CSc3nc4c(cc3C#N)CCC4)cc2)c1C	ALR inh 98.3
CCOC(=O)C(=O)NNc1ccccc1OC	ALR inh 99
O=C(N/C(=C/c1ccco1)C(=O)N1CCCCCC1)c1cccs1	ALR inh 97
CCNC(=S)NNC(=O)c1cnccn1	none (no result: ALR inh, MIN6 prolif, PfM18AAP inh, JMJD2C inh, Exocytosis inh)
CCn1c(-c2csc(C(C)C)c2)n[nH]c1=S	none
Cn1ncc(N=Cc2ccccc2[N+](=O)[O-])c1C(N)=O	none
CC(C)n1c(O)c(N=Nc2ccc(Cl)c(C(=O)O)c2)c2ccccc21	none
O=[N+]([O-])c1cc(/C=N/n2c(-c3ccncc3)n[nH]c2=S)ccc1Cl	none
COc1ccc(N2CC(NC(=O)N3CCN(c4ccccc4)CC3)CC2=O)cc1 (configuration not stated)	ALR inh 96.8
CN(C)S(=O)(=O)c1ccc(C(=O)Nc2nnc(SCC(=O)NCC3CCCO3)s2)cc1 (configuration not stated)	ALR inh 94.2
COCCNC(=O)c1cc2c3ccccc3n(C)c2s1	ALR inh 99
COc1ccc(C(=O)C2CCCN(Cc3cnc(N4CCCC4)s3)C2)cc1OC (configuration not stated)	ALR inh 98
Cc1sc2nc(CN3CCCCC3)nc(Cl)c2c1C	ALR inh 98.0
O=C(NCCN1CCOCC1)c1ccc(Cl)c(Cl)c1	none
CCc1ccc(OCC(=O)N/N=C\c2ccco2)c([N+](=O)[O-])c1	ALR inh 96
O=c1[nH]c(CN2CCN(c3ccccc3)CC2)nc2scc(-c3ccccc3)c12	none (no result: ALR inh)
Cc1ccc(S(=O)(=O)n2ccc(-c3c(-c4ccccc4)noc3C)n2)cc1	none (no result: ALR inh, MIN6 prolif, PfM18AAP inh, JMJD2C inh, Exocytosis inh)
COc1ccc(OC)c(C2C(C#N)=C(N)Oc3cc(N)ccc32)c1 (configuration not stated)	ALR inh 99
CSc1ccccc1NC(=O)CSCc1ccccc1Br	none
N/C(=N\O)c1cn(Cc2ccccc2Cl)c2ccccc12	ALR inh 99
O=C(c1[nH]ncc1-c1ccccc1)C1CO1 (configuration not stated)	none
S=C(Nc1ccccc1)N1CCCN1c1ccccc1	ALR inh 87
Cc1ccc(-c2c[nH]c(=S)n2-c2ccccc2F)cc1	ALR inh 98
CCOC(=O)[C@]12CCCCC/C=C\1N(Cc1ccc(OC)cc1)C(=O)[C@H]2CC(=O)NCc1cccc2ccccc12	none (no result: ALR inh, MIN6 prolif, PfM18AAP inh, JMJD2C inh, Exocytosis inh)
COc1ccc(NC(=O)c2cc3ccc(O)cc3o/c2=N\O)cc1	Exocytosis inh 65.8
COC(=O)[C@]12C[C@H](CC(=O)NCCc3ccccc3OC)C(=O)N(Cc3cccc4ccccc34)C1=C[C@H](COCc1ccccc1)O[C@@H]2C	none (no result: ALR inh, MIN6 prolif, PfM18AAP inh, JMJD2C inh, Exocytosis inh)
CNc1nc(NCc2ccccc2)c2ccccc2n1	none (no result: ALR inh)
CCOC(=O)CC[C@@H]1CC[C@]2(CCCN(C(=O)C(C)(C)C)C2)O1	none (no result: ALR inh, MIN6 prolif, PfM18AAP inh, JMJD2C inh, Exocytosis inh)
COC(=O)c1ccc(C2C(C#N)=C(N)Oc3cc(N)ccc32)cc1 (configuration not stated)	ALR inh 97
COc1cc(OC)c(C(=O)N2CCN(c3ccccn3)CC2)cc1OC	none
Cc1ccccc1Cn1cc(COC(=O)NCCc2ccccc2)nn1	none (no result: ALR inh, MIN6 prolif, PfM18AAP inh, JMJD2C inh, Exocytosis inh)
CCCc1cc(=O)[nH]c(SCC(=O)Nc2ccc(C)c(S(=O)(=O)N3CCCCC3)c2)n1	none (no result: PfM18AAP inh)
Cc1cc(C)c2c(=O)[nH]c(SCC(=O)Nc3ccc(N(C)C)cc3)nc2n1	ALR inh 99
Cc1noc(NS(=O)(=O)c2ccc(NC(=O)CSc3nc4c(cc3C#N)CCCC4)cc2)c1C	ALR inh 95.2
CC(=O)c1cc(-c2cccc(C#N)c2)c(=O)n2c1CCC2	none (no result: ALR inh, MIN6 prolif, PfM18AAP inh, JMJD2C inh, Exocytosis inh)
Cc1ccc(S(=O)(=O)NC(C)C(c2cccs2)N2CCN(c3ccccc3)CC2)cc1 (configuration not stated)	none (no result: ALR inh)
O=C(Nc1ccc2c(c1)OCO2)OC1CCC12CCC(c1ccccc1)CC2 (configuration not stated)	none (no result: ALR inh, MIN6 prolif, PfM18AAP inh, JMJD2C inh, Exocytosis inh)
COc1ccc(N2CCN(C(=O)NCc3ccc(OC)c(OC)c3)CC2)cc1	ALR inh 88.6
COc1ccc(NC(=O)CSc2nnc(-c3ccco3)c(-c3ccco3)n2)cc1OC	ALR inh 90.4, PfM18AAP inh 31.0
O=C(CNS(=O)(=O)c1ccc(F)cc1)N1CCN(c2ccccn2)CC1	none (no result: ALR inh, MIN6 prolif, PfM18AAP inh, JMJD2C inh, Exocytosis inh)
O=C(Nc1cccc(C(F)(F)F)c1)c1cccnc1N1CCOCC1	none
COc1ccccc1CCn1cnc(-c2ccc(F)cc2)c1C(C)C	none (no result: ALR inh, MIN6 prolif, PfM18AAP inh, JMJD2C inh, Exocytosis inh)
O=C1CSC(=S)N1/N=C/c1cc(Br)c(O)c(Br)c1	PfM18AAP inh 40 (no result: MIN6 prolif, SMARCA2 act)
COc1ccc(N2CCN(CCCNC(=O)C3(S(=O)(=O)c4ccc(Cl)cc4)CC3)CC2)cc1	ALR inh 85.5 (no result: SMARCA2 act)
CC(c1ccc(F)cc1)n1c(-c2ccc3ccccc3n2)n[nH]c1=S (configuration not stated)	ALR inh 89
Cc1cccc(NC(=O)CSc2cn[nH]n2)c1	none
NNC(=O)CCc1nc2ccc(O)cc2[nH]1	ALR inh 96
O=C(CSc1ncnc2[nH]ncc12)Nc1cccc(Oc2ccccc2)c1	ALR inh 98
CCc1ccc(OCC(=O)NC(=S)Nc2ccc(C)cc2C)c(Br)c1	none
COc1cc(/C=C2/NC(=O)N(Cc3ccccc3F)C2=O)ccc1O	ALR inh 99
COc1ccc(Cn2ccc3ccc(-c4ccc5ccn(Cc6ccccc6)c5c4)cc32)cc1	none (no result: ALR inh, MIN6 prolif, PfM18AAP inh, JMJD2C inh, Exocytosis inh)
COC(=O)[C@]12C[C@H](CC(=O)NCC34CC5CC(CC(C5)C3)C4)C(=O)N(Cc3ccco3)C1=C[C@H](COCc1ccccc1)O[C@@H]2C	none (no result: ALR inh, MIN6 prolif, PfM18AAP inh, JMJD2C inh, Exocytosis inh)
Cc1nc(NC(=O)c2cc3c(s2)CCCCC3)sc1C(=O)N(C)C	none
Cc1ccc(-c2csc(N)n2)cc1	none (no result: ALR inh, MIN6 prolif, PfM18AAP inh, JMJD2C inh)
Cc1cc(C(=O)Nc2nc3c(s2)CCCC3)no1	ALR inh 96
Cc1ccc(S(=O)(=O)N2CCCC(C(=O)NCCN3CCC(Cc4ccccc4)CC3)C2)cc1 (configuration not stated)	none (no result: ALR inh, MIN6 prolif, PfM18AAP inh, JMJD2C inh, Exocytosis inh)
COc1cccc(OCC(O)CN2CCN(c3ccccc3)CC2)c1 (configuration not stated)	ALR inh 96.5!
Cc1ccc(Nc2cc(C)nc(NCc3ccccc3)n2)cc1	none
Cc1nc(SCC(=O)c2ccccc2)n[nH]1	ALR inh 90.0
CC(=O)N1CCc2cc(NC(=O)C3(C)CCN3Cc3ccccc3OC(F)F)ccc21 (configuration not stated)	none (no result: ALR inh, MIN6 prolif, PfM18AAP inh, JMJD2C inh)

Bioassay records as filed in PubChem BioAssay.
